Values without a mark were called inactive. No rule for the calls is given here.
Test system: Botulinum neurotoxin type F light chain protease (Clostridium botulinum)
Test: Clostridium botulinum type F light chain protease inhibitors, microsphere substrate cleavage, validation (AID 588459)
Conditions: multiplex microsphere protease substrate cleavage assay, flow cytometry; at 10 µM; stronger effect = higher value

Structure (SMILES) | inhibition
CN1C(=O)NC(c2ccc(O)cc2)C2=C1CN(c1cccc3ccccc13)C2=O (stereo not given) | 3.2%
CC[C@]1(O)CC2CN(CCc3c([nH]c4ccccc34)[C@@](C(=O)OC)(c3cc4c(cc3OC)N(C=O)[C@H]3[C@@](O)(C(=O)OC)[C@H](OC(C)=O)[C@]5(CC)C=CCN6CC[C@]43[C@@H]65)C2)C1 (stereo not given in full) | 1.5%
Cc1cc(C(=O)Nc2ccccc2C(=O)N2CCCCC2)ccc1[N+](=O)[O-] | 2.8%
O=c1nc2n(c3c1oc1ccccc13)Cc1ccccc1-2 | 2.1%
COc1cc(CC(=O)NCCc2ccc(S(N)(=O)=O)cc2)cc(OC)c1OC | 4.1%
CCCN(CCC)C(=O)C(CCC(=O)O)NC(=O)c1ccccc1 (stereo not given) | 0.5%
CN1CCc2c(n(CC(O)CN(CCO)CCO)c3ccccc23)C1=O (stereo not given) | -0.1%
CC1(C)CC(NCc2ccccc2)CCO1 (stereo not given) | 9.4%
O=C(O)c1cnccn1 | -5.5%
Cc1cc(OC(C(=O)O)c2ccccc2)c2c(C)c(Cc3ccccc3)c(=O)oc2c1 (stereo not given) | 2%
Clc1cc(-c2ccc(/C=N/n3cnnc3)o2)ccc1Br | -3.6%
CN(C)CCOc1ccccc1Cc1ccccc1 | 19.8%
COc1ccc(C2(CCN=Cc3ccc(N(C)C)cc3)CCOC(C)(C)C2)cc1 (stereo not given) | 9.1%
CCOC(=O)C1(CCCc2ccccc2)CCN(C2CCN(C(C)=O)CC2)CC1 | 0.1%
CN/C(=C/[N+](=O)[O-])NCCSCc1ccc(CN(C)C)o1 | 0.1%
COC(=O)C1=C(C)NC(C)=C(C(=O)OC)C1c1ccccc1[N+](=O)[O-] | 5.8%
OCCN(CCO)c1nc(N2CCCCC2)c2nc(N(CCO)CCO)nc(N3CCCCC3)c2n1 | 4.8%
CN(C)CCC(c1ccc(Br)cc1)c1ccccn1 (stereo not given) | 1.3%
O=c1n(CCCN2CCN(c3cccc(Cl)c3)CC2)nc2ccccn12 | -5.2%
C[C@]12CCC(=O)C=C1[C@H](O)C[C@@H]1[C@@H]2[C@@H](O)C[C@@]2(C)[C@H]1CC[C@]2(O)C(=O)CO | -0.1%

Structure (SMILES) | inhibition
CC(C)(C)C(=O)NC(=S)NNC(=O)c1ccncc1 | 8.3%
CC(C)CCn1c(N2CCc3ccccc3C2)nc2c1c(=O)[nH]c(=O)n2C | -1.6%
CNc1nc(Nc2ccccc2)nc(OCC(F)(F)F)n1 | 0.2%
CC#C[C@]1(O)CC[C@H]2[C@@H]3CCC4=CC(=O)CCC4=C3[C@@H](c3ccc(N(C)C)cc3)C[C@@]21C | -3.9%
CCOc1ccc(NC(=O)N[C@@H](CCSC)C(=O)OC)cc1 | -0.6%
COC(=O)c1cc(Br)c(=O)n(CCc2ccc(O)cc2)c1 | 2.6%
CCn1nc(C(=O)O)c(=O)c2cc3c(cc21)OCO3 | 5.7%
Cc1cnc(N)c2c(=O)oc3ccccc3c12 | 1.3%
CCCCC(=O)O[C@]1(C(=O)CO)CC[C@H]2[C@@H]3CCC4=CC(=O)CC[C@]4(C)[C@H]3[C@@H](O)C[C@@]21C | -3.5%
CCOc1cc2c3c(c1)C(C)=CC(C)(C)N3C(=O)C2=O | 1.1%
COc1ccc(OCC(=O)N2c3ccc(C)cc3C3CN(C)CCC32)cc1 (stereo not given) | -4.9%
COC(=O)c1[nH]c2ccc(C)cc2c1NC(=O)CN1CCc2cc(OC)c(OC)cc2C1 | -1.9%
COc1ccc(CN2CCC(=O)NC2=O)cc1 | -2.3%
COc1ccc(C2=CC(=O)C=CC2=O)cc1 | -4.7%
COc1ccc(C(=O)NCCC2=CCCCC2)cc1[N+](=O)[O-] | -5.9%
O=C(NCCc1nc2ccccc2[nH]1)c1cccc(Br)c1 | -3.2%
COc1ccc2c(c1)c(CC(=O)O)c(C)n2C(=O)c1ccc(Cl)cc1 | 0.9%
CC(O)Cn1cnc2c1c(=O)n(C)c(=O)n2C (stereo not given) | -1.4%
Cc1cccc(Nc2ncccc2C(=O)O)c1C | -2.7%
COc1ccc(C(=O)C2CCCCC2=O)cc1 (stereo not given) | 1.5%

From PubChem BioAssay
